Screening data (PubChem)
DAX1 inh-1: NR0B1 (DAX1) inhibition. HEK293 Gal4-DAX1 luciferase reporter, luminescence. inhibition, % at 6.75 µM. actives 0.99% (n = 340,000);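 active = inhibition above the mean over all tested compounds plus 3 SD, cut at about 4.2% in these data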;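 also: 0% = DAX1-transfected cells with DMSO and 100% = empty-vector control cells with DMSO; inhibition shows as a rise in luminescence from relieved DAX1 repression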
Target sequence (P51843 207-470 limits assumed): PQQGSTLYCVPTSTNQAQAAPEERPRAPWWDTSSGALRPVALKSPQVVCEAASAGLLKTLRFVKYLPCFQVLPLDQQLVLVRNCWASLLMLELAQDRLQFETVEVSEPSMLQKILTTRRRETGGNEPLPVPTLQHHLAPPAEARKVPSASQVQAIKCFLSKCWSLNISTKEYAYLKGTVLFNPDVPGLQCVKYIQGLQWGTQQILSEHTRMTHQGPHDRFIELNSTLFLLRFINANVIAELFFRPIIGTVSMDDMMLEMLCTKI
hgDAF-12 ag: activates the H. glycines DAF-12 receptor ligand-binding domain; HEK293 GAL4-hgDAF12 UAS-luciferase reporter, agonist luminescence; normalized to butyrate control; activation, % at 6.8 µM; actives 1.8% (n = 370,000); AID 687014;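 active = activation above a cutoff set at the mean of all screened compounds plus 3 SD, cut at about 10% in these data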;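 also: 0% = DMSO wells and 100% = sodium butyrate wells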
hcDAF-12 act: activators of H. contortus DAF-12 nuclear receptor; actives 1.4% (n = 370,000); HEK293 hcDAF-12 lit1-tk-luc reporter, luminescence; 0% DMSO, 100% Δ7-dafachronic acid; AID 652067; activation, % at 6.8 µM;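 active = activation above the mean of all tested compounds plus 3 SD, cut at about 5.5% in these data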;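 also: 100% = response to 3 µM Δ7-dafachronic acid high control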
DAX1 inh-2: DAX1 (NR0B1) inhibition, primary screen | HEK293T StAR-luciferase reporter, SF-1/DAX-1 repression relief | inhibition, % at 6.8 µM | actives 1.1% (n = 370,000) | AID 652010;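 active = inhibition above the mean over all tested compounds plus 3 SD, cut at about 3.6% in these data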;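 also: 0% = DAX-1 cells with DMSO and 100% = cells lacking DAX-1 with DMSO; higher inhibition means more luminescence from relief of DAX-1 repression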
ssDAF-12 act: activators of S. stercoralis DAF-12 nuclear receptor | HEK293 ssDAF-12/GRIP1 lit1-tk-luc reporter, luminescence; % of 3 µM dafachronic acid response | activation, % at 6.8 µM | actives 1% (n = 370,000) | AID 652126;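 active = activation above the mean over all tested compounds plus 3 SD, cut at about 0.9% in these data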;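 also: 0% = DMSO-only wells and 100% = 3 µM delta7-dafachronic acid wells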
LXRb hcDAF ctr: counter-screen for hcDAF-12 agonists: agonists of human LXR-beta; shares compounds with hcDAF-12 act; HEK293 Gal4-LXR tk-luc reporter, luminescence, 24 h; normalized: DMSO 0%, positive control 100%; activation, % at 6.8 µM; 3,400 tested, under 10 active; AID 743027;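 active = mean percent activation of the reporter above a cutoff set as the average over tested compounds plus their standard deviation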
hcDAF12 ag: confirmation of H. contortus DAF-12 agonists. shares compounds with hcDAF-12 act. HEK293 hcDAF-12 lit1-tk-luc reporter, luminescence; % of Δ7-dafachronic acid response. activation, % at 6.8 µM. actives 61% (n = 3,400);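 active = mean activation across triplicate tests above the threshold derived from the earlier primary screen, cut at about 5.5% in these data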;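 also: 0% = DMSO only wells and 100% = 3 µM Δ7-dafachronic acid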
Starred values were filed as active, the others as inactive. Hits are enriched below; roughly 4.1% of the tested compounds scored in any of these assays.

For O=C(Nc1nnc(SCC(=O)N2CCCc3ccccc32)s1)c1ccccc1 the results were DAX1 inh-1 -2.1, hgDAF-12 ag 7.0, hcDAF-12 act 8.0*, DAX1 inh-2 1.0, ssDAF-12 act -0.8, LXRb hcDAF ctr 0.2 and hcDAF12 ag 3.7.
Screening Cc1cc(/C=N/NC(=O)c2cccs2)c(C)n1-c1ccccc1 returned DAX1 inh-1 -1.0, hgDAF-12 ag -9.1, hcDAF-12 act -2.2, DAX1 inh-2 -1.1 and ssDAF-12 act -2.0.
`O=C(Nc1ccccc1SC(=O)c1ccccc1)c1ccccc1` gave DAX1 inh-1 4.4*, hgDAF-12 ag 7.3, hcDAF-12 act 7.8*, DAX1 inh-2 1.0, ssDAF-12 act 1.8*, LXRb hcDAF ctr 0.4 and hcDAF12 ag 9.9*.
`O=c1[nH]c(Cc2ccccc2)nc2scc(-c3ccccc3)c12` gave DAX1 inh-1 -0.1, hgDAF-12 ag 0.9, hcDAF-12 act -1.9, DAX1 inh-2 0.1 and ssDAF-12 act -1.2.
Screening CC(=O)/C(N=Nc1cc(C)ccc1O)=C(\C)O returned DAX1 inh-1 2.2, hgDAF-12 ag -0.4, hcDAF-12 act 9.2*, DAX1 inh-2 -0.1, ssDAF-12 act 0.3, LXRb hcDAF ctr 0.0 and hcDAF12 ag 6.3*.
C=CCNC(=S)N(C)[C@H]1C[C@H]2c3[nH]c4cccc(-c5cccc(F)c5)c4c3CCN2C(=O)[C@H]1[C@H](C)O was read as hgDAF-12 ag 4.0, hcDAF-12 act -3.6, DAX1 inh-2 0.0 and ssDAF-12 act -1.5.
Cc1cc(C)c2c(N)c(C(=O)Nc3ccc(C)c(C)c3)sc2n1 was read as DAX1 inh-1 8.0*, hgDAF-12 ag 9.7, hcDAF-12 act 8.3*, DAX1 inh-2 2.7, ssDAF-12 act 1.6*, LXRb hcDAF ctr 1.9 and hcDAF12 ag 9.5*.
COC(=O)[C@]12C[C@H](CC(=O)NCc3cccc(C(F)(F)F)c3)C(=O)N(CCC3=CCCCC3)C1=C[C@H](C(C)(C)C)O[C@@H]2C was read as hgDAF-12 ag 2.6, hcDAF-12 act -1.7, DAX1 inh-2 -0.6 and ssDAF-12 act -0.9.
For COc1cccc(-n2c(Cc3cc(=O)[nH]c(=O)[nH]3)nnc2SCC(=O)N2CCCCC2)c1 the results were DAX1 inh-1 1.2, hgDAF-12 ag -0.8, hcDAF-12 act 8.3*, DAX1 inh-2 -0.7, ssDAF-12 act 0.5, LXRb hcDAF ctr -0.2 and hcDAF12 ag 3.9.
CCOC(=O)N1N=C(c2ccc(C)cc2)CC1(O)C(F)(F)F (centres undefined) was read as DAX1 inh-1 -0.6, hgDAF-12 ag 11.2*, hcDAF-12 act 8.1*, DAX1 inh-2 4.3*, ssDAF-12 act -0.5, LXRb hcDAF ctr 1.3 and hcDAF12 ag 8.0*.
For O=C(CSc1nc(-c2ccccc2)ns1)N1CCOCC1 the results were DAX1 inh-1 0.9, hgDAF-12 ag 3.8, hcDAF-12 act 0.4, DAX1 inh-2 1.9 and ssDAF-12 act -0.2.
Screening CCN(c1ccccc1)S(=O)(=O)c1ccc(Oc2ccc(C(C)=O)cc2OC)nc1 returned DAX1 inh-1 -0.5, hgDAF-12 ag -2.4, hcDAF-12 act 0.1, DAX1 inh-2 -2.6 and ssDAF-12 act -2.2.
For COc1n[nH]c(C(=O)Nc2nc3ccccc3s2)c1[N+](=O)[O-] the results were DAX1 inh-1 3.0, hgDAF-12 ag 10.0, hcDAF-12 act 8.0*, DAX1 inh-2 1.5, ssDAF-12 act 0.2, LXRb hcDAF ctr 0.4 and hcDAF12 ag 6.1*.
CC1CCCCN1C(=O)COC(=O)c1ccc(N2CCCC2=O)cc1 (centres undefined) was read as DAX1 inh-1 0.3, hgDAF-12 ag -0.6, hcDAF-12 act -0.6, DAX1 inh-2 -0.9 and ssDAF-12 act -1.0.
`COc1ccc(-c2cc(C(=O)N3CCCCCC3)no2)cc1` gave DAX1 inh-1 6.2*, hgDAF-12 ag 9.1, hcDAF-12 act 7.6*, DAX1 inh-2 2.0, ssDAF-12 act -0.3, LXRb hcDAF ctr 1.2 and hcDAF12 ag 4.3.
Screening C=CCC12C=C(OC)C(=O)C(C1=O)C1c3ccccc3CC12 (centres undefined) returned hgDAF-12 ag 1.1, hcDAF-12 act 1.1, DAX1 inh-2 -0.3 and ssDAF-12 act -1.4.
Screening Cc1noc(C)c1S(=O)(=O)Nc1ccc2c(c1)C(=O)N([C@H](C)CO)C[C@H](C)[C@@H](CN(C)C(=O)Nc1ccc3c(c1)OCO3)O2 returned DAX1 inh-1 0.1, hgDAF-12 ag -1.0, hcDAF-12 act -0.7, DAX1 inh-2 -0.1 and ssDAF-12 act -1.6.
CCC(CC)C(=O)Nc1cccc(C(=O)NCCc2ccccc2)c1 was read as DAX1 inh-1 0.9, hgDAF-12 ag 7.9, hcDAF-12 act 1.7, DAX1 inh-2 1.4 and ssDAF-12 act -1.4.
Cc1ccc2[nH]c(=O)c(C(c3nnnn3C3CCCC3)N3CCCc4ccccc43)cc2c1 (centres undefined) was read as DAX1 inh-1 -0.5, hgDAF-12 ag 2.3, hcDAF-12 act 6.7*, DAX1 inh-2 1.2, ssDAF-12 act -0.3, LXRb hcDAF ctr 0.0 and hcDAF12 ag 3.6.
For Cc1cccnc1NC(=O)c1cccc(S(=O)(=O)N2CCCC2)c1 the results were DAX1 inh-1 0.7, hgDAF-12 ag -1.8, hcDAF-12 act 7.0*, DAX1 inh-2 0.3, ssDAF-12 act 0.2, LXRb hcDAF ctr -0.1 and hcDAF12 ag 4.8.
`CCOC(=O)c1ccc(NS(=O)(=O)c2c(N)n(C)c(=O)n(C)c2=O)cc1` gave DAX1 inh-1 -1.3, hgDAF-12 ag 0.5, hcDAF-12 act -1.6, DAX1 inh-2 -0.6 and ssDAF-12 act -1.5.
Cc1cnc(NC(=O)Nc2ccc(OCc3ccccc3)cc2)c(Br)c1 was read as DAX1 inh-1 0.2, hgDAF-12 ag 6.1, hcDAF-12 act 7.3*, DAX1 inh-2 0.2, ssDAF-12 act 0.0, LXRb hcDAF ctr -0.3 and hcDAF12 ag 1.5.
`O=C(N/N=C/C(Br)=C/c1ccccc1)C(O)c1ccccc1` (centres undefined) gave DAX1 inh-1 0.0, hgDAF-12 ag -0.5, hcDAF-12 act -0.8, DAX1 inh-2 -0.5 and ssDAF-12 act -1.4.
For COc1ccc(S(=O)(=O)N(C)C[C@H]2Oc3ncc(Br)cc3C(=O)N([C@@H](C)CO)C[C@@H]2C)cc1 the results were DAX1 inh-1 2.7, hgDAF-12 ag -2.3, hcDAF-12 act -1.8, DAX1 inh-2 -1.2 and ssDAF-12 act -0.7.
For COc1ccc(C(CNC(=O)Cc2cc(OC)c(OC)c(OC)c2)N2CCCC2)cc1 (centres undefined) the results were DAX1 inh-1 -1.8, hgDAF-12 ag 0.4, hcDAF-12 act 0.8, DAX1 inh-2 0.0 and ssDAF-12 act -1.4.
Screening O=C(NCc1cc2ccccc2[nH]1)C1CCC(=O)N(CCCN2CCCC2=O)C1 (centres undefined) returned DAX1 inh-1 1.6, hgDAF-12 ag 2.5, hcDAF-12 act 6.9*, DAX1 inh-2 0.4, ssDAF-12 act 0.4, LXRb hcDAF ctr -0.2 and hcDAF12 ag 5.2.
Screening CC(=O)N1CCc2cc(S(=O)(=O)NC3CCN(C(=O)CCl)CC3)ccc21 returned hgDAF-12 ag -6.0, hcDAF-12 act -0.6, DAX1 inh-2 -3.4 and ssDAF-12 act -0.9.
